This is an account of results in ChEMBL document CHEMBL1961873, “Compounds: GSK PKIS; Assays: Nanosyn kinase panel” (2012).

Assay [1] addresses Tyrosine-protein kinase receptor UFO (Homo sapiens) (UniProt P30530). The following applies: at 1 µM.
Assay [2] has as its target Tyrosine-protein kinase Blk (Homo sapiens) (UniProt P51451). As to conditions: at 0.1 µM.
The target is the same in assay [3]. The following applies: at 1 µM.
The target of assay [4] is T1, Cytoplasmic tyrosine-protein kinase BMX (Homo sapiens) (UniProt P51813).
T1 sequence (whole entry): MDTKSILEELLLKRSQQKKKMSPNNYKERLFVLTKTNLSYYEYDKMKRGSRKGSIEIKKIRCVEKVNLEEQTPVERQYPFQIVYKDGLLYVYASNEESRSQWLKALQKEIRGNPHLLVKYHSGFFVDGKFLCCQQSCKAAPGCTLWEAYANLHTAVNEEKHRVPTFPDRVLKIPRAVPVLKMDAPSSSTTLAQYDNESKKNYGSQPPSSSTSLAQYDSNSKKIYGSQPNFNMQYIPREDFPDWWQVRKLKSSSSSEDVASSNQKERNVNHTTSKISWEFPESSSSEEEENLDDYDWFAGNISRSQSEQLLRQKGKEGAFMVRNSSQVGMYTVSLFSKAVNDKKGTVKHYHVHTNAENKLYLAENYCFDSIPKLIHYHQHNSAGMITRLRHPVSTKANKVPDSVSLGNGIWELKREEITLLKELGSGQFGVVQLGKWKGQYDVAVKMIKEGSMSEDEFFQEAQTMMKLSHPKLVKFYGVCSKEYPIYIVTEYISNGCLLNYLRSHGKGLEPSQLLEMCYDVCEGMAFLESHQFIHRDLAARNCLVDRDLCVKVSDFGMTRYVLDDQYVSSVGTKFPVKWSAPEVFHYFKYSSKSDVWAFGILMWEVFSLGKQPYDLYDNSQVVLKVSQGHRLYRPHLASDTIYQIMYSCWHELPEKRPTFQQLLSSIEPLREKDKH
As to conditions: at 0.1 µM.

For assay [5], the target named is T1, Cytoplasmic tyrosine-protein kinase BMX (Homo sapiens). As to conditions: at 1 µM.
Assay [6] has as its target Protein-tyrosine kinase 6 (Homo sapiens) (UniProt Q13882). The following applies: at 0.1 µM.
For assay [7] the target is unchanged. As to conditions: at 1 µM.
For assay [8], the target named is Tyrosine-protein kinase BTK (Homo sapiens) (UniProt Q06187). The following applies: at 0.1 µM.
Assay [9] has the same target. As to conditions: at 1 µM.
Assay [10] deals with Tyrosine-protein kinase CSK (Homo sapiens) (UniProt P41240). The following applies: at 0.1 µM.
Assay [11] has the same target. The following applies: at 1 µM.
Assay [12] has as its target T2, Discoidin domain-containing receptor 2 (Homo sapiens) (UniProt Q16832).
T2 sequence (whole entry): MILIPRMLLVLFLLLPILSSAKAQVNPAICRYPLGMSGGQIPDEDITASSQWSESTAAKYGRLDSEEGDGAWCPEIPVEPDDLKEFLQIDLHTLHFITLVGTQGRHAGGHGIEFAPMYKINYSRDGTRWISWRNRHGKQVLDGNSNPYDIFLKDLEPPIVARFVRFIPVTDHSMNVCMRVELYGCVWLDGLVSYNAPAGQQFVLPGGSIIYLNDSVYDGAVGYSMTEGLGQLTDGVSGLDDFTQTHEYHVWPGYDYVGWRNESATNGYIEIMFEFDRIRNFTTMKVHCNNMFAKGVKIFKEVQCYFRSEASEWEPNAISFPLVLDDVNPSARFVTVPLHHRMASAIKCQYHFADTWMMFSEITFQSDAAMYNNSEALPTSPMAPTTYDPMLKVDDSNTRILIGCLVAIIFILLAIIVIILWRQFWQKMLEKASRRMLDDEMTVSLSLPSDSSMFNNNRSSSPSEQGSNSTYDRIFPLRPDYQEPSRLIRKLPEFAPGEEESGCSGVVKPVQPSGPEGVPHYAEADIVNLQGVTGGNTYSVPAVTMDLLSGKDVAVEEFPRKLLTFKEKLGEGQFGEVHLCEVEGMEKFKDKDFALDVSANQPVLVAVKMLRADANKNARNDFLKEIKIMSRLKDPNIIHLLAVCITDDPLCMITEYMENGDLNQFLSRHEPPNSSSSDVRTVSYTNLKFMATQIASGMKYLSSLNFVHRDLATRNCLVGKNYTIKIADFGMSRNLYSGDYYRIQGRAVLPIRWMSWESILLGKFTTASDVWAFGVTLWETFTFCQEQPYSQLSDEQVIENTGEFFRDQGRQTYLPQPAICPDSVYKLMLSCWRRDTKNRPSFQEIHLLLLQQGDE
The following applies: at 0.1 µM.

The target in assay [13] is T2, Discoidin domain-containing receptor 2 (Homo sapiens). The following applies: at 1 µM.
Assay [14] has as its target Epidermal growth factor receptor (Homo sapiens) (UniProt P00533). The following applies: at 0.1 µM.
The target is the same in assay [15]. The following applies: at 1 µM.
Assay [16] deals with Epidermal growth factor receptor (Homo sapiens), P00533 [L858R]. The following applies: at 0.1 µM.
The test system is the same in assay [17]. The following applies: at 1 µM.
Assay [18] relates to Epidermal growth factor receptor (Homo sapiens), P00533 [L861Q]. As to conditions: at 0.1 µM.
The test system is the same in assay [19]. The following applies: at 1 µM.
In assay [20] the test system is Epidermal growth factor receptor (Homo sapiens), P00533 [T790M]. As to conditions: at 0.1 µM.
Chain of Epidermal growth factor receptor (Homo sapiens), P00533 [T790M] (P00533 whole entry T790M): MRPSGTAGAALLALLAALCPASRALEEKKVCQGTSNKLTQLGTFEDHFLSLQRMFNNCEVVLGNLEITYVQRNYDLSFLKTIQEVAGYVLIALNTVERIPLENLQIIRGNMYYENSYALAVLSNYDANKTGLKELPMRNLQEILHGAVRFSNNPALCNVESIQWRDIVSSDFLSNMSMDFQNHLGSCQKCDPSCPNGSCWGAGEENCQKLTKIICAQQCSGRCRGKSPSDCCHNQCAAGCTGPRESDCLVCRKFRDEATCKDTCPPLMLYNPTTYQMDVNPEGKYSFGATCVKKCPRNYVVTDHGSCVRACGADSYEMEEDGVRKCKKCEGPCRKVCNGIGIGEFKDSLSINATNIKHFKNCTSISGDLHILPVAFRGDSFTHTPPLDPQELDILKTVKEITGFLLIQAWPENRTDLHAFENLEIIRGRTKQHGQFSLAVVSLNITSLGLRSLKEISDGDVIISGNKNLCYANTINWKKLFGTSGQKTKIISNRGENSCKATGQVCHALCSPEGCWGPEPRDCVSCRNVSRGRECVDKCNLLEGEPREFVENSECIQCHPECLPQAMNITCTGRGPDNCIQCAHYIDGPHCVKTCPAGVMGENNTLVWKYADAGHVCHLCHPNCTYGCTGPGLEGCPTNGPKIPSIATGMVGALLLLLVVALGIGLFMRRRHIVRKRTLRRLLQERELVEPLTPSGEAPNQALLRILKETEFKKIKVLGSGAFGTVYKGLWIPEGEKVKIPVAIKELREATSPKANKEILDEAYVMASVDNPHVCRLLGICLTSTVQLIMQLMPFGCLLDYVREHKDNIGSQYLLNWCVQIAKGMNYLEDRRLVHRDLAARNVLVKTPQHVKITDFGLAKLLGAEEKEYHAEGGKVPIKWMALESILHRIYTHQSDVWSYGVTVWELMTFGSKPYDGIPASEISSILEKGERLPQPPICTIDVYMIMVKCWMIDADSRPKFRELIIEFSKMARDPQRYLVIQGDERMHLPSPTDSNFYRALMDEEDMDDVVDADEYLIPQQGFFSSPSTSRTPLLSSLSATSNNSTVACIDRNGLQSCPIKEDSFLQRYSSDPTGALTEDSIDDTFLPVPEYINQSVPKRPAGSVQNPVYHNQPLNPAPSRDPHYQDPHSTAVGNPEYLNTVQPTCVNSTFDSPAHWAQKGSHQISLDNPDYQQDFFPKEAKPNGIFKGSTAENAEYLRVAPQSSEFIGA

Chain of Protein-tyrosine kinase 6 (Homo sapiens) (Q13882 whole entry, looked up): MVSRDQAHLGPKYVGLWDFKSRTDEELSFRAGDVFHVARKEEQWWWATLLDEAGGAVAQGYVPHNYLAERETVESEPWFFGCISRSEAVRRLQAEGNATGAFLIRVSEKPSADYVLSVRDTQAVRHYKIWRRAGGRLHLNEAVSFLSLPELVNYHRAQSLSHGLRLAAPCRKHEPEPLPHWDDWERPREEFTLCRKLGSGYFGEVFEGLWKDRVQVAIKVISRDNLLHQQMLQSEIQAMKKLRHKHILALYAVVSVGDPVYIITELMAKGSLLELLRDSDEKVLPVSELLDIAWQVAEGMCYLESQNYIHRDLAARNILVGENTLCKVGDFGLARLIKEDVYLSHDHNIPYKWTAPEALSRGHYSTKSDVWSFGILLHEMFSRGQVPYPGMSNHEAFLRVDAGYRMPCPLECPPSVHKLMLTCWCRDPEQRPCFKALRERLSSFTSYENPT
Chain of Epidermal growth factor receptor (Homo sapiens), P00533 [L858R] (P00533 whole entry L858R): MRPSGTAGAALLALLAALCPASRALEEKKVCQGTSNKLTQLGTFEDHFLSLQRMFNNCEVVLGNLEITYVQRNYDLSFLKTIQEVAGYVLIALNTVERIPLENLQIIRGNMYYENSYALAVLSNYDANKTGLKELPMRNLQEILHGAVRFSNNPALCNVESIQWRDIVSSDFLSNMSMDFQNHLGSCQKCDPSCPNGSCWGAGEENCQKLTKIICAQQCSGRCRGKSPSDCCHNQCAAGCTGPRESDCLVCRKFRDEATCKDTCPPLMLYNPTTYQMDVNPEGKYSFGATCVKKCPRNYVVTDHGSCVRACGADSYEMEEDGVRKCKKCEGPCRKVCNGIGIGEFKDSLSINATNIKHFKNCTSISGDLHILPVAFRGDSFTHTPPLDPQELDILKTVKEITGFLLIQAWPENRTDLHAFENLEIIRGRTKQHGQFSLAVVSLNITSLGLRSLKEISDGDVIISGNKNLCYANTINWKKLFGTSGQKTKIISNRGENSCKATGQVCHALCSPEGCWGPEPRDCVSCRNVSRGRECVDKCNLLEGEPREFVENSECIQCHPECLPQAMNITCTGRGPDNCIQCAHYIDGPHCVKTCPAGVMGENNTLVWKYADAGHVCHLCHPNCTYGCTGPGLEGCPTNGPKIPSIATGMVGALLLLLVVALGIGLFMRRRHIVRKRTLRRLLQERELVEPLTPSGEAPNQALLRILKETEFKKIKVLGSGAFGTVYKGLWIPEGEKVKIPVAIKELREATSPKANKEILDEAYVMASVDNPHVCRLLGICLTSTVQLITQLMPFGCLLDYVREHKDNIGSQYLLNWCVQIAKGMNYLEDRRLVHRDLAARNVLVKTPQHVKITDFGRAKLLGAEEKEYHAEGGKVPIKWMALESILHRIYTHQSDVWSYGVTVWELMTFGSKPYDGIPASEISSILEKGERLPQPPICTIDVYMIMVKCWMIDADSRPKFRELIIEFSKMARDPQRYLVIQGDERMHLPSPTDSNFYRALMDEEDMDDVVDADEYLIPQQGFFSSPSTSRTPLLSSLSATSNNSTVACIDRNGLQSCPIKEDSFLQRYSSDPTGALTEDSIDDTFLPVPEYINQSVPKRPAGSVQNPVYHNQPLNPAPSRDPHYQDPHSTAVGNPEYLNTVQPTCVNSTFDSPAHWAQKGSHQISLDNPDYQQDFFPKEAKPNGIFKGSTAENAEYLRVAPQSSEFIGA
Chain of Epidermal growth factor receptor (Homo sapiens) (P00533 whole entry): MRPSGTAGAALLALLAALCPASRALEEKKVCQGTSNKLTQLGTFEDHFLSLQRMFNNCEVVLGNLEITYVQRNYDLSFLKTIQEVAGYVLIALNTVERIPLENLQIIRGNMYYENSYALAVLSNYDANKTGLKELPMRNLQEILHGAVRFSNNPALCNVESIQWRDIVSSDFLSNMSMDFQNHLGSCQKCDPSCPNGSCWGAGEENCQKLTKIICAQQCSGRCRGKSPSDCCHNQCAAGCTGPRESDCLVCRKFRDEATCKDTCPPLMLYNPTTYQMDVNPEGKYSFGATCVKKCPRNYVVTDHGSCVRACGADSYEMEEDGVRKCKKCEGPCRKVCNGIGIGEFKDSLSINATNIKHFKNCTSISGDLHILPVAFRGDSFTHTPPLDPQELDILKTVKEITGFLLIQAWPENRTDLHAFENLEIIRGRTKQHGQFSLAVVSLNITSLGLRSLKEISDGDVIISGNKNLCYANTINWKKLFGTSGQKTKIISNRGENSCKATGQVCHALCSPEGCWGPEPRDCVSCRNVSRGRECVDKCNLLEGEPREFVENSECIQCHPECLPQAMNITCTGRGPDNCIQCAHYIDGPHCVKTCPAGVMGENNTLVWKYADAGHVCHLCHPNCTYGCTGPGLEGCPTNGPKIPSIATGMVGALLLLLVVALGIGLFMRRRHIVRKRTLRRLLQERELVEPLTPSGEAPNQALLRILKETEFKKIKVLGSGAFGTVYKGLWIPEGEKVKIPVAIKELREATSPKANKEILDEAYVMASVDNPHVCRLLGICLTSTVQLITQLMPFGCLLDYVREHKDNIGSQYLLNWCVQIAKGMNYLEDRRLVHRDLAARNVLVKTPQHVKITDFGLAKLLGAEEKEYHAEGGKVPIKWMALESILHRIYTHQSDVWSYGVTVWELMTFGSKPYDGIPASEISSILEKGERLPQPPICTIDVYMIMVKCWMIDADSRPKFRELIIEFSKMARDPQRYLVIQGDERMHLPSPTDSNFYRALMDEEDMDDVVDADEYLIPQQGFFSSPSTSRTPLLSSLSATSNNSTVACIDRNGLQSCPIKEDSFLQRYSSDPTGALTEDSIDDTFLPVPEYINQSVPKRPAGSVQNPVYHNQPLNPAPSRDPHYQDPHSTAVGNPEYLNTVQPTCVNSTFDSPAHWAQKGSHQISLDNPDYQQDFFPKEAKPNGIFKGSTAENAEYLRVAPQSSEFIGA
Chain of Tyrosine-protein kinase Blk (Homo sapiens) (P51451 2-505 limits assumed): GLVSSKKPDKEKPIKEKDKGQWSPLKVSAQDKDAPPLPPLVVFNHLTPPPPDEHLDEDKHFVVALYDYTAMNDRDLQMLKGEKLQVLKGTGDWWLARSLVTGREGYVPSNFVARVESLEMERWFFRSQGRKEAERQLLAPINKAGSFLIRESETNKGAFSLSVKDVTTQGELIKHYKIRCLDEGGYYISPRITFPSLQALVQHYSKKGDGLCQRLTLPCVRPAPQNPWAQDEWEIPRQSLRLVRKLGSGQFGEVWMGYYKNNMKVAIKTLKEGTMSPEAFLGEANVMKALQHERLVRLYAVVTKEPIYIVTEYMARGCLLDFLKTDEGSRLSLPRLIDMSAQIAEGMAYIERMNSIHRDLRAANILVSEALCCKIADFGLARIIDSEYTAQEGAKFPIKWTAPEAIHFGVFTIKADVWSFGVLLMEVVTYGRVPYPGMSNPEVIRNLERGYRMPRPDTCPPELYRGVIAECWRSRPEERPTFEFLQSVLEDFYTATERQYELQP
Chain of Tyrosine-protein kinase CSK (Homo sapiens) (P41240 2-450 limits assumed): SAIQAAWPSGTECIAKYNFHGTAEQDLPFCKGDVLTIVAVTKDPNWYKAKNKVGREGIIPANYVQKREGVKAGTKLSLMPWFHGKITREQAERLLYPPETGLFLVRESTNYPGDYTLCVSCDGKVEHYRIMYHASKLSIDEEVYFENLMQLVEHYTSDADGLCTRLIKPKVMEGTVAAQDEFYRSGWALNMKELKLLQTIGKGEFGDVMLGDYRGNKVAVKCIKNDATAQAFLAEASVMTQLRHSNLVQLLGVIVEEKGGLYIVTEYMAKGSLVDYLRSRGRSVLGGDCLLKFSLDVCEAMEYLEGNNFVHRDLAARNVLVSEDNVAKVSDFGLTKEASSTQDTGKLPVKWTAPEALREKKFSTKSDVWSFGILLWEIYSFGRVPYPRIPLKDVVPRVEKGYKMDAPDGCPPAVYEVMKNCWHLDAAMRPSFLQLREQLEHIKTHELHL

The term inhibition denotes the drop in the measured response relative to a control, in per cent. For the compound `CNC(=O)c1ncccc1Nc1nc(Nc2cc3c(cc2OC)CCCN3C(=O)CN(C)C)nc2[nH]ccc12`, the inhibition was 53.5% in [1]; 2.8% in assay [2]; 7.25% in assay [3]; 3.62% in assay [4]; 4.96% in assay [5]; 4% in [6]. Further, the inhibition in [7] is 6.37%; in assay [8] it was 0.46%; in [9], 1.22%; in [10] it was 2.99%; in assay [11], 2.18%; in assay [12], 2.33%. The inhibition in assay [13] stood at 3.8%; in [14], 1.65%; in [15], 7.76%; in [16] it was 4.57%; in assay [17], 22.4%; in assay [18], 4.79%. Further, the inhibition in [19] is 7.78%; in assay [20], 13.2%.
`Cn1c(-c2nonc2N)nc2cnccc21`: the inhibition was -1.86% in [1]; 0.51% in assay [2]; 0.41% in assay [3]; 9.58% in [4]; 4.09% in assay [5]; 4.32% in assay [6]. Moreover, the inhibition in assay [7] is 4.24%; in assay [8] it was 0.86%; in assay [9], 0.33%; in [10], 3.1%; in [11] it was -0.66%; in [12], 0.53%. The inhibition in [13] was found to be 2.78%; in assay [14], 8.18%; in [15] it was 8.08%; in assay [16], 3.74%; in assay [17] it was 5.92%; in [18], 3.1%. Moreover, the inhibition in [19] stood at 4.3%; in assay [20] it was 1.55%.
For the compound `CNC(=O)c1sc(-n2cnc3cc(OC)c(OC)cc32)cc1OCc1ccccc1C(F)(F)F`, the inhibition was -2.36% in assay [1]; 3.39% in assay [2]; 7.51% in assay [3]; 4.57% in assay [4]; 2.17% in [5]; 0.08% in assay [6]. For the same compound, the inhibition is 2.98% in assay [7]; 0.62% in assay [8]; 3.2% in assay [9]; 3.42% in assay [10]; 7.18% in assay [11]; 2.3% in assay [12]. In addition, the inhibition in assay [13] is 2.7%; in [14] it was -0.83%; in assay [15], 2.09%; in assay [16] it was 0.74%; in assay [17], -0.13%; in assay [18] it was 1.16%. Besides, the figures for the inhibition in assay [19] and in assay [20] were 1.23% and 0.64%, respectively.
For the compound `NS(=O)(=O)c1ccc(N/N=C2\C(=O)Nc3cccc(CCc4ccncc4)c32)cc1`, the inhibition in [1] was 0.32%; in [2], 4.33%; in assay [3] it was 10.4%; in [4], 3.67%; in [5], 4.79%; in assay [6] it was -0.69%. For the same compound, the inhibition is -1.07% in assay [7]; 0.17% in [8]; 0.16% in [9]; 1.04% in assay [10]; 0.36% in [11]; 1.26% in assay [12]. Besides, the inhibition was 1.42% in assay [13]; 4.28% in [14]; 6.81% in assay [15]; -0.53% in assay [16]; 3.04% in assay [17]; -0.31% in assay [18]. Also, the inhibition in assay [19] is 0.15%; in assay [20], 0.27%.
For the compound `N#Cc1ccc2c(-c3ccnc(NC4CC4)n3)c(-c3ccc(F)cc3)nn2c1`, the inhibition in [1] was -4.53%; in assay [2] it was -1.08%; in assay [3], -3.55%; in assay [4], 1.17%; in [5] it was 2.56%; in assay [6], -1.17%. Also, the inhibition is 2.88% in assay [7]; -0.25% in assay [8]; -2.34% in [9]; 1.65% in assay [10]; 3.45% in [11]; 4.32% in assay [12]. Moreover, the inhibition in [13] was found to be 15.8%; in assay [14], 1.52%; in assay [15], 13.8%; in assay [16], 5.89%; in assay [17], 41.3%; in [18], 1.64%. Moreover, the inhibition in [19] is 12.9%; in assay [20], -0.38%.
With `CNC(=O)c1cncc(/C=C/c2ccccc2C)c1`, the inhibition in [1] is -5.59%; in assay [2], 2.89%; in assay [3], 6.2%; in assay [4], 0.93%; in [5], 16.1%; in assay [6], 4.25%. Further, the inhibition in assay [7] turned out to be 14.5%; in assay [8], 0.03%; in assay [9], 1.29%; in assay [10], 4.87%; in assay [11] it was 9.89%; in assay [12], 0.33%. For the same compound, the inhibition in assay [13] is 5.42%; in assay [14], 1.22%; in assay [15], 3.62%; in assay [16], 4.66%; in assay [17], 11.7%; in [18], 3.44%. The inhibition was 5.67% in assay [19] and 1.07% in assay [20].
As for `CN(c1ccc(NC(=O)NCCN2CCOCC2)cc1)c1ccnc(Nc2ccc(CS(C)(=O)=O)cc2)n1`, the inhibition in assay [1] is -4.88%; in assay [2], 2.89%; in assay [3], 8.61%; in [4], 0.59%; in assay [5], 22.6%; in assay [6] it was 2.66%. In addition, the inhibition in assay [7] came out at 8.9%; in assay [8], 1.05%; in assay [9], 2.3%; in [10], 3.59%; in [11] it was 13.1%; in assay [12] it was 24.3%. The inhibition in assay [13] was 76%; in assay [14], -0.15%; in assay [15], 1.28%; in assay [16] it was 3.77%; in assay [17], 6.75%; in [18] it was 2.81%. The figures for the inhibition in assay [19] and in assay [20] were 3.82% and 2.04%, respectively.
